# Measurements as given in the supplement of paper PMC6555819.
# Key:
# Experiment in all cases: PBM binding z-score (relative to random genomic background probes); higher = stronger binding; sequences stand for … in GC…GCGATTGACAGCGTAGAATGAAGG
# [1] = tested on: RARb homodimer (NR concentration 270 nM)
# Summary of the method: (§1)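 Custom Agilent 4×180K protein-binding microarrays carried double-stranded probes, each with a 34-nt variable region. These regions held direct-repeat seeds, single-nucleotide variants, half-site ablations and random human genomic background sequences. Ligand-free nuclear receptor dimers were incubated on the arrays for 1 h, antibodies against each partner (one per run) detected binding, and scanned fluorescence was regression-normalized. Binding z-scores take the random background probes as reference.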
# [2] = tested on: RARg:RXRa (NR concentration 270 nM, RXRa partner concentration 90 nM)
# Summary of the method: as §1
# [3] = tested on: RARg homodimer (NR concentration 270 nM)
# Summary of the method: as §1
# [4] = tested on: RXRa DBDmut IVT, anti-RXR (DBD mutation: RXRa K156A/R161A, NR concentration 90 nM)
# Summary of the method: as §1
# [5] = tested on: RXRa homodimer (NR concentration 180 nM)
# Summary of the method: as §1
# [6] = tested on: THRa:RXRa (NR concentration 90 nM, RXRa partner concentration 90 nM)
# Summary of the method: as §1
# [7] = tested on: THRa homodimer (NR concentration 90 nM)
# Summary of the method: as §1
# [8] = tested on: VDR homodimer (NR concentration 270 nM)
# Summary of the method: as §1
Sequence,PBM binding z-score [1],PBM binding z-score [2],PBM binding z-score [3],PBM binding z-score [4],PBM binding z-score [5],PBM binding z-score [6],PBM binding z-score [7],PBM binding z-score [8]
CAAACTAGGTCACCGGAATGTCAAAGTCCGCATG,4.04,5.43,5.46,1.81,3.7,3.71,2.04,0.883
GCTGCTAGGTCATCTGATGGTCAGCTAAAGCTCG,3.52,5.15,4.96,2,2.79,2.97,0.735,0.443
ACACACAGGTGAGTGAAGGTAACTCAGCTGGACG,-0.00486,0.394,0.59,-0.0875,0.549,1.57,-0.409,-0.0907
CCGACTGTGGCAGAAAGGTTACCATACCATCCGG,1.82,1.02,0.761,-0.111,1.47,0.958,-0.0743,-0.259
TATTGTAGATCAAGCAGGTTAAGAAAGCCTGAGT,0.00937,0.285,0.147,-0.887,0.374,0.288,-0.434,0.132
ACTCGGACGACAAAGGTCAGAGCTACGCCAGTGA,4.21,4.65,4.6,-0.0196,4.83,2.75,-0.0567,0.688
GCTGCTAGGTCGGGTTGGTCAGCTAACGGGTACG,0.957,0.215,0.167,-0.0966,0.0101,0.409,0.283,0.431
CCTACTGGGCTACGAAAGGTCATTGATTCAGTGA,4.59,4.54,4.54,0.401,5.27,3.44,0.738,2.02
CAAACTAGGTCACCGGAAGGGCAAAGTCCGCATG,4.57,6.48,5.56,1.21,3.68,3.42,1.7,1.33
GCTGCTAGGTCAGGTTGGTCAGCCAACGGGTACG,2.66,2.78,3.65,0.121,0.819,1.61,0.269,0.768
CCAAGCAGGCCAATCTGGGTCACTCAAGGCTTGA,2.26,1.4,1.34,0.0779,1.25,3.74,0.319,0.154
TGAATGAGGTTAAAGATCAGGGACCGTGGCGTCG,0.662,2.38,0.948,0.631,3.61,2.39,0.453,0.608
GCTTACGGGACAAAGGTTATAGCATGAATAGAAT,1.47,2.52,1.27,0.777,2.36,1.55,-0.159,0.681
GCTAGCAGGCCATTTGGGTCACCCAATGACGGGC,2.08,1.52,1.58,-0.734,1.16,2.19,0.834,0.435
GCAACGAGGGCATTCGAGTTGATAGCATGGCGAT,0.663,0.926,1.45,3.01,0.65,3.31,-0.513,3.27
TAGCCTAGGGCATTGGGCCAGTATAGTACGCATC,0.542,0.434,1.21,-0.706,0.0585,-0.328,-0.611,-0.306
TATACAGGGGCAAAGGCCAGAGTACGAATGTCGA,1.74,1.95,1.85,0.806,1.49,0.569,-0.328,0.679
CGTCCAAGGTCAGAGTGGTCAGTGAATGCCGAGT,3.83,4.78,5.48,2.94,3.42,3.59,1.9,2.23
ACAATTAGTTGACTTAGGGCAACCGATACGACGC,1.03,0.677,0.936,0.628,0.455,1.37,0.444,0.709

Sequence,PBM binding z-score [1],PBM binding z-score [2],PBM binding z-score [3],PBM binding z-score [4],PBM binding z-score [5],PBM binding z-score [6],PBM binding z-score [7],PBM binding z-score [8]
TAGCCTAGGTCATGCGGGCCAGTATTGTGTCGGC,3.12,3.74,4.11,0.382,2.52,3.05,1.08,0.379
TCTTGTAGATCAATAGGAGGTTAAGAAAGATCGA,0.457,0.595,0.446,1.01,0.992,0.723,-0.311,-0.266
TGTCGGAGGACACGAAGGTCAGAGCTTTCCAGAG,3.4,3.38,4.14,-0.488,1.8,2.92,0.651,0.981
CCGACTGGGGTATAAGGTTACCATAAGCCAGCCC,0.893,0.542,0.421,-0.174,1.11,2.02,1.21,-0.0356
TCTTGTAGATCAGTAGAGGTTAAGAAAGTGCGCT,1.26,0.475,0.344,0.802,1.24,1.88,-0.288,0.245
GGAACGAGGGCATTCGAGATGATAGCATGGCGAT,0.609,1.13,1.65,3.05,1.02,1.44,-0.487,2.01
TCATATAGGTCATACAGGTGAAAGTCGGCATCTA,3.8,5.21,5.03,2.68,5.27,3.42,0.973,1.81
CTACCAAGGTGAACAAGGTCGTTGACTACTATTC,2.28,2.17,1.67,1.6,2.34,3.49,2,2.59
TCATATAGGTAAATGCGAGGTGAAAGTCCGATCT,1.05,0.929,0.538,1.89,1.18,2.78,1.54,0.605
TGTCAAAGTTCACAGGTAACGTAAGTATCCACAC,4.22,5.7,5.98,3.69,5.48,2.53,-0.165,3.53
ACTAGCAGGCAAAGGGTCACTCAAGATTAGTCCG,3.87,3.98,3.89,0.88,4.31,2.58,0.198,1.57
CATACAGGGTCAGCTTGGCCAGAGTAGGGACGGC,3.06,4.12,4.29,1.58,4.13,2.85,0.515,0.849
ACTACAGGGTCACTAGGCCAGAGTAGGTACGAAT,3.08,4.68,4.59,2.54,4.84,3.33,0.948,1.82
TCTTGCAGATCAGCAGGTTAAGAAAGCTGGCCAA,-0.126,-0.0186,-0.618,-0.0927,0.33,0.0241,-0.879,-0.987
CCTCGGAGGACAGAAGGTCAGAGATGTCCGCTTT,3.39,3.26,3.21,-0.0318,1.74,2.05,-0.116,0.382
TCTAGTTGGTCAAATGTCACACACTCGAAATGCG,1.64,1.73,1.78,1.24,1.68,0.653,0.677,0.702
CAAACTAGGTCACCGAGGTCAAAGTCCGTGCGTA,5.47,6.99,7.18,3.46,7.09,4.93,4.37,7.68
GCTGCTAAGTCAGGTTGGTCAGCTAACGGGTACG,0.212,-0.383,-0.568,-0.027,-0.344,-0.197,-0.581,-0.246
TATACAGAGTCAAAGGCCAGAGTACGAATGTCGA,0.843,0.902,1.01,-0.862,1.03,-0.0396,-0.776,0.0199

Sequence,PBM binding z-score [1],PBM binding z-score [2],PBM binding z-score [3],PBM binding z-score [4],PBM binding z-score [5],PBM binding z-score [6],PBM binding z-score [7],PBM binding z-score [8]
CCTACTGGTCCATTCAGAGGTCATTGATCATATG,4.13,3.66,2.62,1.73,3.92,2.91,2.07,4.16
TCATATAGGTAAAGGTGAAAGACGAACGATATGA,0.974,1.51,1.34,0.604,1.85,1.04,-0.601,-0.0355
AGAACGAGGGCACGCTGAGTAGATAGCAGAGTAG,0.843,1.94,2.23,1.58,1.45,1.58,-0.259,0.46
CTCGAAACGTCGGTTGAGGTGAGTATACGGATAA,-0.165,0.0462,0.0959,-0.0246,-0.0266,2.55,1.2,-0.242
CCTCGGAGGACATCAGGAGGTCAGAGCTGCCAGA,3.17,3.48,3.04,0.267,2.63,2.67,1.05,1.06
TGAATGAGGTTATAAGATCAGGGTACGTTGCAAA,0.678,1.49,1,0.96,2.09,2.04,0.622,1.73
ATCGAAAGGTTGAAGGTGAGTATACCCACCCGAA,0.919,1.45,1.24,-0.0221,2.38,0.997,-0.184,0.162
GCGACTGGGGCAAAGCAGGTTACCATTAGGTTGG,0.874,0.369,0.722,-0.196,0.428,2.77,-0.429,-0.578
CCGCGTAGGTTATGGGGCATTCAGGCAACGGTGA,1.05,0.489,0.397,-0.64,0.576,0.529,0.176,-0.154
TCGAGTAAGTTAGGGGCATTCAGAATGGCGTCGA,0.241,0.189,-0.154,0.53,0.495,1.08,-0.16,0.751
AATCAAAGTTCAGGACGAGGTAACGTAAAGCACG,3.22,4.66,4.55,2.68,2.92,3.92,1.58,2.06
CGAACTAGGTCATCCAGGACAGTTAATACATTGA,3,3.93,4.66,2.41,2.99,3.54,2.15,2.37
TAGCCTAGGTCATGGGCTAGTATACCACGCGAAC,2.79,4.26,4.32,-0.132,3.45,3.07,0.81,0.156
CCTAGTTGGCCAGGAGGTCACACACCGGATATGA,4.01,4.27,3.43,0.6,4.51,3.54,2.38,2.16
ATATGTAGGTTAGCTGGGGTCTTTCAGACTAGGC,0.902,0.713,0.709,0.448,0.914,3.67,0.871,0.329
CCTAGTTGGTCAAGGTCACACAGGCTATAGGTAC,4.45,4.8,5.13,2.24,4.86,4.16,4.07,4.27
CGTCCAAGGTCAATGCTAGGTCCGTGAAAGCATT,3.83,5.71,5.7,3.67,4.55,3.82,2.12,2.96
CCTTCTAGGTCATGGTCAGCTAATCTACAGTATG,3.46,4.02,5.08,2.02,3.37,3.45,2.5,0.794
TGTCAAAGTTCAAAGGTAACGTATGTATCCACAC,3.78,6.21,5.94,4.28,6.97,3.08,-0.0625,3.87
